The panel holds about 83,000 compounds, 20% with a hit somewhere; the sample as a whole holds those more often.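 A percent growth of 40 corresponds to 60% growth inhibition; 0 means no net growth; -100 means all cells died. Active threshold: below 10.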 Active and inactive are the calls of the source.
What was measured:
Test in all cases: NCI-60 one-dose screen, 48 h (100 = growth as untreated, 0 = no growth, -100 = all killed)
Conditions in all cases: 10 µM unless noted
[1] = test system: NCI-H23 lung
[2] = test system: NCI-H226 lung
[3] = test system: NCI-H322M lung
[4] = test system: HOP-62 NSCLC
[5] = test system: NCI-H460 lung
[6] = test system: HOP-92 NSCLC
[7] = test system: NCI-H522 lung
[8] = test system: A549/ATCC NSCLC
[9] = test system: 786-0 renal
[10] = test system: COLO 205 colon
[11] = test system: DU-145 prostate
[12] = test system: K-562 leukemia
[13] = test system: MALME-3M melanoma
[14] = test system: MDA-MB-231 breast
[15] = test system: RXF 393 renal
[16] = test system: SF-268 CNS
[17] = test system: SF-295 CNS
[18] = test system: SF-539 CNS
[19] = test system: UACC-257 melanoma
[20] = test system: M14 melanoma

Measured: growth

Nc1ncnc2c1c(-c1ccc(Oc3ccccc3)cc1)nn2C[C@@H]1SSC[C@@H]1O
active: [5] -30.5% | [6] -4.45% | [7] -22.1% | [12] 2.87% | [13] -7.41% | [20] -85.1%
inactive: [1] 28.8% | [2] 46.7% | [3] 61.8% | [4] 48.8% | [8] 22.1% | [9] 57.5% | [10] 33.8% | [11] 34% | [14] 52% | [15] 37.7% | [16] 29.7% | [17] 38.3% | [18] 40.9% | [19] 14.6%

COc1ccc(-c2[nH]nc(N)c2-c2cc(OC)c3c(c2)OCO3)cc1
active: [7] -21%
inactive: [1] 63.4% | [2] 84.9% | [3] 92.9% | [4] 59.8% | [5] 33.1% | [6] 69.7% | [8] 52% | [9] 77.6% | [10] 61.3% | [11] 92.3% | [12] 22.4% | [13] 46.9% | [14] 43% | [15] 95.9% | [16] 64.9% | [17] 53.9% | [18] 59.3% | [19] 79.3% | [20] 22.1%

O=C(CSc1nc2ccccc2[nH]1)c1ccc(N2CCOCC2)cc1
inactive: [1] 92.9% | [2] 97.6% | [3] 99.5% | [4] 104% | [5] 104% | [6] 104% | [7] 102% | [8] 102% | [9] 96.4% | [10] 117% | [11] 107% | [12] 99.5% | [13] 100% | [14] 103% | [15] 98.1% | [16] 103% | [17] 96.8% | [18] 100% | [19] 102% | [20] 106%

N=C(N)c1ccc(-c2ccc(-c3ccc(-c4cccs4)s3)s2)cc1
inactive: [1] 98.8% | [2] 93.4% | [3] 43% | [4] 93.8% | [5] 21.7% | [6] 54.6% | [7] 100% | [8] 14% | [9] 89.9% | [10] 102% | [11] 90.4% | [12] 58% | [13] 85% | [14] 81.1% | [15] 80.7% | [16] 93.5% | [17] 101% | [18] 88.5% | [19] 99.3% | [20] 100%

C=C(C)[C@@H]1C[C@@H]2Cc3ccc(Cl)c(C)c3N1O2
inactive: [1] 97.4% | [2] 107% | [3] 108% | [4] 98% | [5] 106% | [6] 77.5% | [7] 84.8% | [8] 89.9% | [9] 98.5% | [10] 112% | [11] 97.3% | [12] 91.3% | [13] 120% | [14] 91.5% | [15] 99.4% | [16] 96.8% | [17] 95.4% | [18] 90.8% | [19] 90% | [20] 105%

COc1ccc(-c2nc(/C=N/Nc3cc(C)nc4ccc(Br)cc34)c(C)o2)cc1
inactive: [4] 64.5% | [19] 108%
active: [1] -41.9% | [2] -37.4% | [3] -96.2% | [5] -80.6% | [6] -84.3% | [7] -58.4% | [8] -61% | [9] -81.5% | [10] -75.6% | [11] -90.2% | [12] -49.1% | [13] -84.6% | [14] -89.2% | [15] -90.9% | [16] -72.9% | [17] -90.4% | [18] -96.1% | [20] 1.07%

CO[C@H]1NC(=O)N(S(=O)(=O)c2ccc(Cl)cc2)[C@@H]1OC
inactive: [1] 107% | [2] 131% | [3] 111% | [4] 93.1% | [5] 110% | [6] 114% | [7] 105% | [8] 98.2% | [9] 103% | [10] 108% | [11] 115% | [12] 93.2% | [13] 101% | [14] 108% | [15] 119% | [16] 102% | [17] 92.1% | [18] 98.7% | [19] 106% | [20] 115%

Cc1nc2ncccc2nc1Nc1ccc(S(=O)(=O)Nc2ccccn2)cc1
inactive: [1] 90.6% | [2] 94.5% | [3] 96.1% | [4] 97% | [5] 106% | [6] 54.3% | [7] 81.6% | [8] 101% | [9] 94.9% | [10] 98.5% | [11] 105% | [12] 106% | [13] 107% | [14] 89.1% | [15] 109% | [16] 98.4% | [17] 104% | [18] 97.5% | [19] 107% | [20] 97.5%

COc1ccc(-n2c(=O)sc3c(Cl)nc(C)nc32)c(OC)c1
inactive: [1] 79.8% | [2] 99.4% | [3] 96.5% | [4] 86.1% | [5] 57.4% | [6] 76.9% | [7] 78.5% | [8] 98.7% | [9] 99.2% | [10] 99.4% | [11] 84.3% | [12] 24.9% | [13] 101% | [14] 80.4% | [15] 93.5% | [16] 63.3% | [17] 104% | [18] 105% | [19] 85.1% | [20] 75.7%

N=C(N)c1ccc(-c2ccc(-c3ccc4ccccc4c3)s2)cc1
inactive: [1] 88.7% | [2] 96.7% | [3] 97% | [4] 97.6% | [5] 99.7% | [6] 79.3% | [7] 104% | [8] 71.5% | [9] 95% | [10] 97.9% | [11] 99.6% | [13] 105% | [14] 95.4% | [15] 61.6% | [16] 94.7% | [17] 102% | [18] 97% | [19] 106% | [20] 99.6%
active: [12] 1.51%

CN(C)c1oc(C2OC2c2ccccc2)nc1C#N (stereo not given)
inactive: [1] 95.2% | [2] 80.7% | [3] 81.6% | [4] 75.6% | [5] 109% | [6] 79% | [7] 87.7% | [8] 90.8% | [9] 102% | [10] 94.5% | [11] 107% | [12] 106% | [13] 95.9% | [14] 87.3% | [15] 86.7% | [16] 95.7% | [17] 98.8% | [18] 104% | [19] 83% | [20] 104%

CCCCN(CCCC)C(=O)CC
inactive: [1] 102% | [2] 104% | [3] 117% | [4] 119% | [5] 108% | [6] 96.4% | [7] 114% | [8] 106% | [9] 102% | [10] 119% | [11] 112% | [12] 101% | [13] 124% | [14] 114% | [15] 128% | [16] 105% | [17] 109% | [18] 112% | [19] 129% | [20] 111%

O=c1ccn(C2CC(O)C(O)C(CO)O2)c(=O)[nH]1 (stereo not given)
inactive: [1] 110% | [2] 142% | [3] 131% | [4] 107% | [5] 124% | [6] 121% | [7] 148% | [8] 118% | [9] 109% | [10] 113% | [11] 121% | [12] 109% | [13] 112% | [14] 116% | [15] 245% | [16] 122% | [17] 112% | [18] 107% | [19] 112% | [20] 105%

O=C1/C(=C/c2ccccc2)Oc2ccc(O)c(I)c21
inactive: [1] 96.5% | [2] 74.9% | [3] 94.5% | [4] 100% | [5] 103% | [6] 86% | [7] 84% | [8] 103% | [9] 98.9% | [10] 120% | [11] 111% | [12] 99.5% | [13] 101% | [14] 81% | [15] 108% | [16] 82.6% | [17] 104% | [18] 87.7% | [19] 96.6% | [20] 98.5%

O=C(NCCNc1nccc(-n2ccc3cccnc32)n1)c1ccc(C(F)(F)F)cc1
inactive: [1] 105% | [2] 97.7% | [3] 107% | [4] 99.2% | [5] 102% | [6] 112% | [7] 100% | [8] 102% | [9] 103% | [10] 112% | [11] 111% | [12] 99.8% | [13] 108% | [14] 97.7% | [15] 110% | [16] 97.8% | [17] 101% | [18] 107% | [19] 108% | [20] 102%

COc1ccc(C(=O)NC(=O)Nc2cc3c(cc2F)/C(=C/c2[nH]c(C)c(CCC(=O)O)c2C)C(=O)N3)c(F)c1
active: [6] -0.4%
inactive: [1] 41.3% | [2] 53.3% | [3] 63.9% | [4] 25.8% | [5] 28.6% | [7] 48.6% | [8] 13.5% | [9] 39% | [10] 67.4% | [11] 45.9% | [12] 45.8% | [13] 49.9% | [14] 61.5% | [15] 33.5% | [16] 32.3% | [17] 21.3% | [18] 15.4% | [19] 20.1% | [20] 44.2%
